Data taken from ChEMBL document CHEMBL1961873, “Compounds: GSK PKIS; Assays: Nanosyn kinase panel” (2012).
Where “and” joins values, the source holds several entries; their conditions need not be identical. Equal values may be shown once.

Assays:
[1] = target: Serine/threonine-protein kinase MRCK alpha (Homo sapiens) (UniProt Q5VT25); conditions: at 0.1 µM
[2] = target: Serine/threonine-protein kinase MRCK alpha (Homo sapiens) (UniProt Q5VT25); conditions: at 1 µM
[3] = target: Serine/threonine-protein kinase MRCK beta (Homo sapiens) (UniProt Q9Y5S2); conditions: at 0.1 µM
Sequence of Serine/threonine-protein kinase MRCK beta (Homo sapiens) (Q9Y5S2 whole entry): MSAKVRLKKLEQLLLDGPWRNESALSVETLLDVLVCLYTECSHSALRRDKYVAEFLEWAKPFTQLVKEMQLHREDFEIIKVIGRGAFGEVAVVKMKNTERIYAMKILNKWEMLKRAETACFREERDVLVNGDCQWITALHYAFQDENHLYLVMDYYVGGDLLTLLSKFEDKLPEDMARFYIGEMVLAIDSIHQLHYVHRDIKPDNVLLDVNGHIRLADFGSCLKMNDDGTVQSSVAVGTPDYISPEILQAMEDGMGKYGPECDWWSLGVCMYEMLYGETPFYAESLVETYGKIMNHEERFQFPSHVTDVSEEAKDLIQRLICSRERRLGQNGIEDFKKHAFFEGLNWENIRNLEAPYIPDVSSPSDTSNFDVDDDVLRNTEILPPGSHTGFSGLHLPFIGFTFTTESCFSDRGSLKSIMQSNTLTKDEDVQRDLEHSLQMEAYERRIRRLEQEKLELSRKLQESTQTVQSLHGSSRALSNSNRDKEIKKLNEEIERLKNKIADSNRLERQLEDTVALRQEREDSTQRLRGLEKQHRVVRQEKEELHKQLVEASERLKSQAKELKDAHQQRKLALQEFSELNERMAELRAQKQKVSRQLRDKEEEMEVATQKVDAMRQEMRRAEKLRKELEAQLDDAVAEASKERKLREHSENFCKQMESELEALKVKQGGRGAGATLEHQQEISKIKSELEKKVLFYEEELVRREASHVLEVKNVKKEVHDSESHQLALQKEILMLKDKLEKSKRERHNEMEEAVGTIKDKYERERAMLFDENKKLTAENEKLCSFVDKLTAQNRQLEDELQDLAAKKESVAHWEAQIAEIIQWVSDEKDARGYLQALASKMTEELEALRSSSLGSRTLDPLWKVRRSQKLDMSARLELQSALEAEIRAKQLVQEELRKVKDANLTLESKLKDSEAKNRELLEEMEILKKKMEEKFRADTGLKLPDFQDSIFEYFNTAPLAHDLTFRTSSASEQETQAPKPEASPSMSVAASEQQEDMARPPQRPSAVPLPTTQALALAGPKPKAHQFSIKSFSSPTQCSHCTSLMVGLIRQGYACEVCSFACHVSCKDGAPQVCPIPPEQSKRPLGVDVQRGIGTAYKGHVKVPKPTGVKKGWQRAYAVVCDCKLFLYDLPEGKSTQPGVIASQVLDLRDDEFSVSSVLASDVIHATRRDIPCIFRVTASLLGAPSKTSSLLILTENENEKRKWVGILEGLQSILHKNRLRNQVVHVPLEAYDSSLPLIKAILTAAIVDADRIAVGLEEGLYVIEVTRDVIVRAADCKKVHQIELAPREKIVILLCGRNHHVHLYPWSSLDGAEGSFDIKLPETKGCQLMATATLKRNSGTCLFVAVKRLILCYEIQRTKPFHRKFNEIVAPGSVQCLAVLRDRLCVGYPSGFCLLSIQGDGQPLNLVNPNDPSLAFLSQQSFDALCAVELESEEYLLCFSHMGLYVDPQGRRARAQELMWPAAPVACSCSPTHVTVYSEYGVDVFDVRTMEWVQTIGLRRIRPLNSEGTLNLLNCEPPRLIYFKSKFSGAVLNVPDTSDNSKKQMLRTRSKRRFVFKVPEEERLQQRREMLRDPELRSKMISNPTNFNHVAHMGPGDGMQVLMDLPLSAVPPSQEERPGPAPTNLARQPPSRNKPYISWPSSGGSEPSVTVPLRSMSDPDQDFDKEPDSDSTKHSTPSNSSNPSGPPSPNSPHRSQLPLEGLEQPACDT

[4] = target: Serine/threonine-protein kinase MRCK beta (Homo sapiens) (UniProt Q9Y5S2); conditions: at 1 µM
[5] = target: Ribosomal protein S6 kinase alpha-5 (Homo sapiens) (UniProt O75582); conditions: at 0.1 µM
Sequence of Ribosomal protein S6 kinase alpha-5 (Homo sapiens) (O75582 whole entry, looked up): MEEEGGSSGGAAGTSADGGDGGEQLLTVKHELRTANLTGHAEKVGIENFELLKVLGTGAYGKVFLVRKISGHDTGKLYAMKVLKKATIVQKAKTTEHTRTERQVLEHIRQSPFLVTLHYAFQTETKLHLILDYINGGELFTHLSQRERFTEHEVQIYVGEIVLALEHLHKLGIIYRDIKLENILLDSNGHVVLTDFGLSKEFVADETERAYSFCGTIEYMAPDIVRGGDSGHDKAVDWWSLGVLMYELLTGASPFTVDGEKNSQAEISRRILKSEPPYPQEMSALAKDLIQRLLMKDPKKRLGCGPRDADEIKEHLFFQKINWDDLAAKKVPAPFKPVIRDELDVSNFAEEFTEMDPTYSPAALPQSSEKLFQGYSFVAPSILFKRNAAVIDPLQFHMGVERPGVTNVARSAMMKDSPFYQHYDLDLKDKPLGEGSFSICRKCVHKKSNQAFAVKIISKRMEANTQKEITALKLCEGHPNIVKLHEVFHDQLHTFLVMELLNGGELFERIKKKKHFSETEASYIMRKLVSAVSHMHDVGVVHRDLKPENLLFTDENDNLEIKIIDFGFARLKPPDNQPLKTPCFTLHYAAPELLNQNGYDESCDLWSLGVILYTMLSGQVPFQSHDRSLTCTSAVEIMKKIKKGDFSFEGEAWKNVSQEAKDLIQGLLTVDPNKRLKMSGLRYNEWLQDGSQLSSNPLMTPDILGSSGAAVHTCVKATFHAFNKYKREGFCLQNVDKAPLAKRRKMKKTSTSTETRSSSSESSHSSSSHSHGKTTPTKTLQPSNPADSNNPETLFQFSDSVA

[6] = target: Ribosomal protein S6 kinase alpha-5 (Homo sapiens) (UniProt O75582); conditions: at 1 µM
[7] = target: Ribosomal protein S6 kinase alpha-4 (Homo sapiens) (UniProt O75676); conditions: at 0.1 µM
Sequence of Ribosomal protein S6 kinase alpha-4 (Homo sapiens) (O75676 whole entry, looked up): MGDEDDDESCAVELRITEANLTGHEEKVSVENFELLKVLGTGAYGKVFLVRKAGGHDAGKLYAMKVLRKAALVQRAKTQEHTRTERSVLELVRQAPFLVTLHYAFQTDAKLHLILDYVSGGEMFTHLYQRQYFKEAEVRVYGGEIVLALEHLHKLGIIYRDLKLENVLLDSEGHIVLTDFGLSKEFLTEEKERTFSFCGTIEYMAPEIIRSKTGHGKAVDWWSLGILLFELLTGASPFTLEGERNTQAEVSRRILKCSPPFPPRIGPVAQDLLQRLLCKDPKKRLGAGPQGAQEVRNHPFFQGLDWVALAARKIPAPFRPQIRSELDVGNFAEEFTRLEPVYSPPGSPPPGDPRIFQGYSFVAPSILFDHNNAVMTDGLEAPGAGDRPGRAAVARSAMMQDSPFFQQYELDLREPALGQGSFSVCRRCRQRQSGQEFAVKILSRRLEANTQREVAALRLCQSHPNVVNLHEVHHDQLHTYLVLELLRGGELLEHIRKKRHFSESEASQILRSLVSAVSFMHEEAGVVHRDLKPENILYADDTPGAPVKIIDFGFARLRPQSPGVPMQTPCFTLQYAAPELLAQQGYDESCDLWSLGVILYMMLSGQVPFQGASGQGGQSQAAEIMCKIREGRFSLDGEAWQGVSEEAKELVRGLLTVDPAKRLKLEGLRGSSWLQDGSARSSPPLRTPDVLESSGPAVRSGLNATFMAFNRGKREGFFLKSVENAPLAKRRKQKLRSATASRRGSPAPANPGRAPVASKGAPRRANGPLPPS

[8] = target: Ribosomal protein S6 kinase alpha-4 (Homo sapiens) (UniProt O75676); conditions: at 1 µM
[9] = target: Ribosomal protein S6 kinase beta-1 (Homo sapiens) (UniProt P23443); conditions: at 0.1 µM
[10] = target: Ribosomal protein S6 kinase beta-1 (Homo sapiens) (UniProt P23443); conditions: at 1 µM

Sequence of Serine/threonine-protein kinase MRCK alpha (Homo sapiens) (Q5VT25 whole entry): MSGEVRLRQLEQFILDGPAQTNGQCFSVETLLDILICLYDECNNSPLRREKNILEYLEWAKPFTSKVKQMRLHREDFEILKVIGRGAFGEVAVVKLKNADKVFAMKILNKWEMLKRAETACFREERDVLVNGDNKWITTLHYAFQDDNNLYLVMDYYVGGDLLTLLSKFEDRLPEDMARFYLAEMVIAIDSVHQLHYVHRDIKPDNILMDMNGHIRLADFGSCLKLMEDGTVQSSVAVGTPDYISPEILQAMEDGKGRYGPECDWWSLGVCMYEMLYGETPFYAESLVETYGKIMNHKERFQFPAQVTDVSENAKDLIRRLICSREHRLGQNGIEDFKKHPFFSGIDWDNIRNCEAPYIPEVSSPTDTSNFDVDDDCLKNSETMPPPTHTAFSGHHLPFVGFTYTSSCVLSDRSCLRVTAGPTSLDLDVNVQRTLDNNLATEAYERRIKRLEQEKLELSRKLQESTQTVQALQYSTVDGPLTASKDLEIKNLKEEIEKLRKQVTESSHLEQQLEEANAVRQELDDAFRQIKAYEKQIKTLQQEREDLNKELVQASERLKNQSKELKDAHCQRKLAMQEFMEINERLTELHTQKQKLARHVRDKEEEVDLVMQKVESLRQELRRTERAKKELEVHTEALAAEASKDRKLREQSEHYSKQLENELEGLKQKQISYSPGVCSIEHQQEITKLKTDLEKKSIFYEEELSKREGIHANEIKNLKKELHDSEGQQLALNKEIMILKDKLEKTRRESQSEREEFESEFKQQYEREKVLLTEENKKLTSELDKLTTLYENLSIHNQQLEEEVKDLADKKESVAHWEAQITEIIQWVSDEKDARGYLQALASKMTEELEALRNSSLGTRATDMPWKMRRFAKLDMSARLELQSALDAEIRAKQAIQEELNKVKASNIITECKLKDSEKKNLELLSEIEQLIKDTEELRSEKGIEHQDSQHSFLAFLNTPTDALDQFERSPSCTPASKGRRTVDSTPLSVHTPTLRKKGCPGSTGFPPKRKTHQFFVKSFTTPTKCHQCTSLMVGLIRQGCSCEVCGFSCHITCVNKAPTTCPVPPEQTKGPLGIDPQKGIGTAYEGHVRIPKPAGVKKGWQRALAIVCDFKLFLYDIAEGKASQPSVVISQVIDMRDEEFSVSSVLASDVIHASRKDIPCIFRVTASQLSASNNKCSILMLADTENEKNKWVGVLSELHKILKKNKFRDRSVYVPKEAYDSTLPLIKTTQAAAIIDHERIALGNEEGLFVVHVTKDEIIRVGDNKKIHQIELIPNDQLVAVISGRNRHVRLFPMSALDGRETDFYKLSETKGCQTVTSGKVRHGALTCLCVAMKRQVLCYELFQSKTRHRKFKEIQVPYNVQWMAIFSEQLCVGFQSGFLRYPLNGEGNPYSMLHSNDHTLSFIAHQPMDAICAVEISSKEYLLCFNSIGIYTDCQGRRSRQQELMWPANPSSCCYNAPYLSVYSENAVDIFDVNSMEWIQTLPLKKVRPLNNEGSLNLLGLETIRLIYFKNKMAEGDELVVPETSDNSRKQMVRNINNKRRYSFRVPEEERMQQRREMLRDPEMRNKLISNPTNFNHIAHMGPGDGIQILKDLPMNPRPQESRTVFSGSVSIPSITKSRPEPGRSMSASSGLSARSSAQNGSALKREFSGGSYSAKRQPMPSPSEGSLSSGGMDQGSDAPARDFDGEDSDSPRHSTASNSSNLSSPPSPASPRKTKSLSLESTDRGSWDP

Cc1c2ccc(N(C)c3ccnc(Nc4cccc(S(N)(=O)=O)c4)n3)cc2nn1C was tested, and the inhibition [1] was -0.27%, the inhibition [2] was 0.18% and the inhibition [3] was 0.8%. The inhibition [4] was 0.18%, the inhibition [5] was 2.9% and the inhibition [6] was 1.29%. It also gave an inhibition [7] of 2.14%, an inhibition [8] of 5.76% and an inhibition [9] of 2.59%. For the same compound, the inhibition [10] was 2.64%.

Work on Cc1ccc(-c2cc3c(NC(=O)C4CC4)ncnc3o2)cc1 yielded an inhibition [1] of -0.24%, an inhibition [2] of 0.37% and an inhibition [3] of 1.15%. The inhibition [4] was 1.58%, the inhibition [5] was 3.67% and the inhibition [6] was 3.15%. It also gave an inhibition [7] of 2.15%, an inhibition [8] of 4.27% and an inhibition [9] of 2.29%. The inhibition [10] was 1.52%.

Nc1nonc1-c1nc2cnccc2n1C1CC1 was tested, and the inhibition [1] was 4.84% and 5.86%, the inhibition [2] was 35.7% and 40% and the inhibition [3] was 7.62% and 9.27%. For the same compound, the inhibition [4] was 41% and 42.7%, the inhibition [5] was 75.6% and 71.7% and the inhibition [6] was 82.3% and 76.5%. For the same compound, the inhibition [7] was 44.6% and 48.9%, the inhibition [8] was 75.1% and 74.5% and the inhibition [9] was 66.6% and 68.6%. For the same compound, the inhibition [10] was 89.3% and 88.8%.

Compound CCOc1ccc2c(-c3ccnc(Nc4cc(OC)cc(C(F)(F)F)c4)n3)cnn2n1 has an inhibition [1] of -0.76%, an inhibition [2] of -0.62% and an inhibition [3] of 0.09%. The inhibition [4] was 0.13%, the inhibition [5] was 1.4% and the inhibition [6] was 2.37%. For the same compound, the inhibition [7] was 1.07%, the inhibition [8] was -0.61% and the inhibition [9] was 0.27%. For the same compound, the inhibition [10] was 0.73%.

For CN1CCC(C(=O)Nc2n[nH]c3nc(-c4ccc(O)cc4)c(Br)cc23)CC1, the inhibition [1] was 2.05% and 4.4%, the inhibition [2] was 21.6% and 19.5% and the inhibition [3] was 1.99% and 0.84%. For the same compound, the inhibition [4] was 12.8% and 12.7%, the inhibition [5] was 1.62% and 0.25% and the inhibition [6] was 3.91% and 1.49%. For the same compound, the inhibition [7] was 2.85% and 1.78%, the inhibition [8] was 5.51% and 1.19% and the inhibition [9] was 0.96% and -0.21%. The inhibition [10] was 2.58% and -0.02%.

Work on CCn1c(-c2nonc2N)nc2cncc(C(=O)NCCNC)c21 yielded an inhibition [1] of 14.6%, an inhibition [2] of 69.9% and an inhibition [3] of 23.3%. The inhibition [4] was 66.7%, the inhibition [5] was 55.2% and the inhibition [6] was 76.8%. For the same compound, the inhibition [7] was 35.5%, the inhibition [8] was 71.4% and the inhibition [9] was 31.9%. It also gave an inhibition [10] of 78.2%.

NS(=O)(=O)c1ccc(N/N=C2\C(=O)Nc3ccc(C(=O)NCc4ccncc4)cc32)cc1 showed an inhibition [1] of 0.07%, an inhibition [2] of 3.72% and an inhibition [3] of -0.38%. The inhibition [4] was 2.29%, the inhibition [5] was 5.11% and the inhibition [6] was 9.08%. It also gave an inhibition [7] of 3.9%, an inhibition [8] of 14.5% and an inhibition [9] of 1.29%. It also gave an inhibition [10] of 6.6%.

With COc1cc2c(cc1Nc1nc(Nc3cccc(F)c3C(N)=O)c3cc[nH]c3n1)N(C(=O)CN1CCN(C(C)C)CC1)CC2 the inhibition [1] was 6.36%, the inhibition [2] was 5.12% and the inhibition [3] was 0.17%. The inhibition [4] was 2.33%, the inhibition [5] was 1.4% and the inhibition [6] was 3.93%. It also gave an inhibition [7] of 1.44%, an inhibition [8] of 3.9% and an inhibition [9] of 2.23%. For the same compound, the inhibition [10] was 2.83%.

Work on COc1cccc(-n2ncc3c(N/N=C/c4ccc(C(=O)NCCN(C)C)cc4)ncnc32)c1 yielded an inhibition [1] of 2.1%, an inhibition [2] of 7.78% and an inhibition [3] of 2.49%. The inhibition [4] was 8.24%, the inhibition [5] was 3.26% and the inhibition [6] was 8.01%. For the same compound, the inhibition [7] was 1.32%, the inhibition [8] was 4.69% and the inhibition [9] was 4.61%. The inhibition [10] was 20.9%.

CCCNc1cccc(-n2ncc3c(N/N=C/c4ccncc4)ncnc32)c1 showed an inhibition [1] of 1.31%, an inhibition [2] of 5.18% and an inhibition [3] of -0.11%. For the same compound, the inhibition [4] was 0.92%, the inhibition [5] was -4.25% and the inhibition [6] was -2.6%. The inhibition [7] was 1.74%, the inhibition [8] was 2.6% and the inhibition [9] was 1.2%. It also gave an inhibition [10] of 8.74%.

With CCS(=O)(=O)c1ccc(OC)c(Nc2ncc(-c3cccc(C(C)=O)c3)o2)c1 the inhibition [1] was -0.63%, the inhibition [2] was 3.28% and the inhibition [3] was -1.42%. For the same compound, the inhibition [4] was -0.03%, the inhibition [5] was 2.8% and the inhibition [6] was 4.68%. It also gave an inhibition [7] of 0.6%, an inhibition [8] of 2.7% and an inhibition [9] of 1.32%. The inhibition [10] was 2.57%.

Work on COc1ccc2ncn(-c3cc(O[C@H](C)c4ccccc4C(F)(F)F)c(C(N)=O)s3)c2c1 yielded an inhibition [1] of -0.19%, an inhibition [2] of 2.79% and an inhibition [3] of 0.61%. For the same compound, the inhibition [4] was 2.31%, the inhibition [5] was -0.46% and the inhibition [6] was -0.11%. For the same compound, the inhibition [7] was 0.7%, the inhibition [8] was 2.33% and the inhibition [9] was 0.7%. It also gave an inhibition [10] of -0.16%.

Fc1cccc(COc2ccc(Nc3ncncc3C#Cc3ccccc3)cc2Cl)c1 was tested, and the inhibition [1] was -0.09%, the inhibition [2] was 2.32% and the inhibition [3] was -0.25%. The inhibition [4] was 0.29%, the inhibition [5] was 3.88% and the inhibition [6] was 4.33%. It also gave an inhibition [7] of 2.46%, an inhibition [8] of 4.37% and an inhibition [9] of 1.71%. The inhibition [10] was 2.17%.

For O=C(O[C@H]1CN[C@H](C#Cc2cc3ncnc(Nc4ccc(OCc5cccc(F)c5)c(Cl)c4)c3s2)C1)N1CCOCC1, the inhibition [1] was -0.44%, the inhibition [2] was 0.92% and the inhibition [3] was 0.34%. For the same compound, the inhibition [4] was 0.26%, the inhibition [5] was -0.86% and the inhibition [6] was 0.41%. It also gave an inhibition [7] of 2.64%, an inhibition [8] of 4.39% and an inhibition [9] of 1.72%. It also gave an inhibition [10] of 2.85%.

For Nc1ncnc2occ(-c3ccc(NC(=O)Nc4cc(C(F)(F)F)ccc4F)cc3)c12, the inhibition [1] was 0.43%, the inhibition [2] was -0.27% and 0.62% and the inhibition [3] was 0.53% and -0.08%. The inhibition [4] was 0.77% and -0.99%, the inhibition [5] was 5.58% and -0.86% and the inhibition [6] was 23.9% and 10.9%. For the same compound, the inhibition [7] was 3.23% and -1.15%, the inhibition [8] was 19.7% and 6.99% and the inhibition [9] was 28.2% and 17.1%. The inhibition [10] was 77.4% and 70.2%.

Work on COc1cc(N2CCN(C(C)C)CC2)ccc1Nc1nc(Nc2cccc3ncccc23)c2cc[nH]c2n1 yielded an inhibition [1] of -0.06%, an inhibition [2] of 4.44% and an inhibition [3] of 0.85%. For the same compound, the inhibition [4] was 4.14%, the inhibition [5] was 0.1% and the inhibition [6] was 1.16%. It also gave an inhibition [7] of 1.01%, an inhibition [8] of 2.7% and an inhibition [9] of 0.36%. The inhibition [10] was 2.23%.
